Data taken from PubChem BioAssay (NCI).
This is part of a sample that, as a whole, favours compounds with a hit. Of some 83,000 tested, about 20% had one in any assay.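 Interpretation: 100, growth as untreated; towards 0, rising growth inhibition; 0, no net growth; 0 to -100, cell death. Compounds scoring below 10 were considered active.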 Calls of active or inactive are those of the source.

The compounds below were run on MDA-MB-468 breast (assay: NCI-60 one-dose screen, 48 h (100 = growth as untreated, 0 = no growth, -100 = all killed)). Conditions: 10 µM unless noted.

SMILES	growth
COc1cc(NC(C)CCCNC(=O)CCC(=O)NCCCNCCCCCCCCCCNCCCNC(=O)CCC(=O)NCCCC(C)Nc2cc(OC)cc3cccnc23)c2ncccc2c1 (configuration not stated)	-0.701% [8 µM] (active)
Cc1cc2c(F)c(Oc3ncnc(Nc4ccc(N5C[C@@H](C)N[C@@H](C)C5)cc4)c3C#N)cc(F)c2[nH]1	-5% (active)
CCN1C(=O)C2(Nc3ccccc3S2)c2cc(C)ccc21 (configuration not stated)	98.6% (inactive)
CCCCC[C@H](O)C/C=C1/C(=O)C=C[C@@H]1C/C=C\CCCC(=O)O	67.4% (inactive)
COc1cc2nc(N3CCC[C@@H](NC4=CC(=O)c5ccccc5C4=O)C3)nc(N)c2cc1OC	-51.3% (active)
O=C1Nc2cc(-c3ccc(NC(=O)c4ccccc4)cc3)ccc2/C1=C/c1ccc[nH]1	2.14% (active)
COc1cc(NS(C)(=O)=O)ccc1Nc1c2ccccc2nc2c(C)cccc12	-14.3% (active)
